Source: PubChem (several laboratories)
MsrA inh: inhibitors of bovine MsrA | purified bovine MsrA, absorbance read-out | inhibition, % at 15.5 µM | 360,000 tested, 0.75% active; in the data active means inhibition above about 4.5%
m5-HT2A agonist: activates the mouse 5-HT2A serotonin receptor; activation, % at 7.6 µM; CHO-K1 mHTR2A beta-arrestin complementation, luminescence; percent of 30 µM serotonin response; 360,000 tested, 0.66% active; P35363;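 active means activation above a run cutoff, the mean activation of all tested compounds plus 3 SD, cut at about 14% in these data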
MsrA act: bovine methionine sulfoxide reductase A activation | purified bovine MsrA, absorbance read-out | activation, % at 10.6 µM | 360,000 tested, 0.3% active; in the data active means activation above about 7.5%
GC-B act: GC-B (human) receptor activation. P20594. HEK293-GC-B cells, CNP EC30, cGMP TR-FRET; 0% at EC30 CNP, 100% saturating CNP. activation, % at 10 µM. 370,000 tested, 0.11% active;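 active means activation at 10 µM reaching about 35% in either raw or pattern-adjusted values, limit read from the data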
NPR1 activator: GC-A (human) enzyme activation | P16066 | HEK293 GC-A cells, cGMP TR-FRET, EC30 ANP; 0% at EC30 ANP, 100% saturating ANP | activation, % at 10 µM | 370,000 tested, 0.14% active; in the data active means activation above about 40%
MsrA act confirm: confirmation of bovine methionine sulfoxide reductase A activators; activation, % at 10.6 µM; purified bovine MsrA, absorbance read-out; AID 602270; shares compounds with MsrA act; 1,000 tested, 12% active; in the data active means activation above about 4%;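 further: enzyme coupled to thioredoxin and thioredoxin reductase with NADPH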
Hits are given with their value; i = inactive; nt = no result shown. This is a sample that favours compounds with a hit; in the whole collection about 1.8% have one here.

SMILES	MsrA inh	m5-HT2A agonist	MsrA act	GC-B act	NPR1 activator	MsrA act confirm
CN=c1c([N+](=O)[O-])nn(-c2ccc3c(c2)OCCO3)n1O	i	i	i	i	i	nt
Cn1c(=O)oc2cc(S(=O)(=O)N3CCN(CCO)CC3)ccc21	nt	nt	nt	i	i	nt
O=C(CSc1nnc(-c2ccccn2)n1-c1ccc(Cl)cc1)Nc1ccc2c(c1)OCCO2	nt	nt	nt	i	i	nt
CCCCNC(=O)C1(C(C)=O)CC(C(=O)OCC)=NO1 (stereo not given)	nt	nt	nt	i	i	nt
CCOc1ccc2nc(NC(=S)N(C)C)sc2c1	i	i	8.1	i	i	i
O=C(CSc1nc2ccccc2c(=O)n1-c1ccc(Cl)cc1)N/N=C/C=C/c1ccccc1[N+](=O)[O-]	i	i	8.1	i	i	i
O=Cc1ccc(-c2ccc(F)cc2)o1	i	i	i	i	i	nt
COc1ccccc1CNC(=O)CCCn1nc(C)c2c(C)n(-c3ccccc3)nc2c1=O	i	i	12	i	i	i
COc1ccc(NC(=O)CSc2n[nH]c(-c3ccccn3)n2)cc1	i	i	i	i	i	nt
CN(C)c1ccc(-c2nc3cnccn3c2Nc2ccc3c(c2)OCCO3)cc1	i	i	i	i	i	nt
CCn1c(SCC(=O)N2CCN(S(=O)(=O)c3ccccc3)CC2)nnc1-c1cccs1	i	i	9.6	i	i	i
CCOC(=O)[C@@]12CN(C(=O)OC(C)(C)C)CC=C1N(Cc1ccc(OC)cc1)C(=O)[C@H]2CC(=O)N1CCCC1	nt	nt	nt	i	i	nt
Cc1ccc(-c2csc3n[nH]c(=S)n23)cc1	i	i	12.4	i	i	i
CN[C@H]1CCc2cc(OC)c(OC)c(OC)c2-c2ccc(N(C)CC(OC)OC)c(=O)cc21	i	i	i	i	i	nt
Cc1ccc(S(=O)(=O)NC2=C(N3CCN(Cc4ccccc4)CC3)C(=O)c3ccccc3C2=O)cc1	i	i	7.8	i	i	i
Cc1nc2c(sc3nc(N4CCOCC4)c4c(c32)CC(C)(C)OC4)c(-c2ccccc2)c1C(=O)O	i	i	i	i	i	nt
CCOC(=O)[C@]12CCCC3=C1N(CCC3)C(=O)[C@@H](CC(=O)NCC1CCCCC1)C2	nt	nt	nt	i	i	nt
CCOC(=O)Nc1ccc2c(c1)N(C(=O)CN(CC)CC)c1ccccc1C=C2	i	i	7.9	nt	nt	i
O=c1cc(-c2ccc(O)cc2)oc2ccccc12	i	i	i	i	i	nt
CCOC(=O)Cc1nc(N2CCN(C=O)CC2)c2c(C)c(C(=O)OCC)sc2n1	nt	nt	nt	i	i	nt
CC(Oc1ccccc1Cl)C(=O)N1CCOCC1 (stereo not given)	i	i	10.6	i	i	i
CCc1cc2c(=O)n(CCC(C)C)c(=S)[nH]c2s1	i	i	15	i	i	i
Cc1cccc(-c2cccc3c4c([nH]c23)[C@@H]2C[C@H]3[C@@H](C(=O)N2CC4)[C@H](C)ON3C)c1	nt	nt	nt	i	i	nt
CCCCNC(=O)C1CCCN1C(=O)Nc1ccc2c(c1)OCO2 (stereo not given)	nt	nt	nt	i	i	nt
COCCNC(=S)N(C)[C@H]1C[C@H]2c3[nH]c4c(-c5cccc(C)c5)cccc4c3CCN2C[C@H]1[C@H](C)O	nt	nt	nt	i	i	nt
SMILES	MsrA inh	m5-HT2A agonist	MsrA act	GC-B act	NPR1 activator	MsrA act confirm
COc1cccc(OCC(O)CNC(=O)c2oc3ccc(C)cc3c2C)c1 (stereo not given)	i	i	9.5	i	i	i
COC(=O)[C@]12C[C@H](CC(=O)NCC34CC5CC(CC(C5)C3)C4)C(=O)N(Cc3ccco3)C1=C[C@H](COCc1ccccc1)O[C@@H]2C	nt	nt	nt	i	i	nt
COc1ccccc1C(=O)Nc1ccccn1	i	i	12	i	i	i
Nn1cnnc1N/N=C\c1ccc(-c2ccccc2[N+](=O)[O-])o1	i	i	20	i	i	i
CC(C)c1nc(NCC2CCCO2)c(C#N)c2c1COC(C)(C)C2 (stereo not given)	i	i	10.0	i	i	i
CCOC(=O)c1c(N)sc(C(N)=O)c1C	i	i	i	i	i	nt
Cc1c(C)n(CCc2ccccc2)c2ncnc(NCCO)c12	i	i	10.0	i	i	i
COc1ccccc1CNC(=O)C(CCSC)NC(=O)C1CCC(C)CC1 (stereo not given)	i	i	9.0	i	i	i
C=C(O[C@H]1[C@H](O)CC=C(C(=O)O)[C@@H]1O)C(=O)O	nt	nt	nt	i	i	nt
CCc1nn(C(C)C(=O)Nc2cccc(C)c2C)c(=O)c2cc3occc3n12 (stereo not given)	i	i	8.4	i	i	i
Cc1ccc(C(=O)OCC(=O)NC2CCCCC2)cc1S(=O)(=O)N1CCCCC1	i	i	8.4	i	i	i
O=[N+]([O-])c1ccc(NN=C(C2CC2)C2CC2)c([N+](=O)[O-])c1	i	i	i	i	i	nt
CC(=C/c1ccccc1)/C=N/NC(=O)c1cccs1	i	i	16	i	i	i
CC(=O)Nc1ccc(NC(=O)CC(C)n2ccnc2)cc1 (stereo not given)	i	i	8.5	i	i	i
CC(C)[C@H](NC(=O)[C@H](Cc1ccccc1)NC(=O)OC(C)(C)C)C(=O)N1CCC2CCN(S(=O)(=O)c3ccccc3)CC21 (stereo not given in full)	nt	nt	nt	i	i	nt
Cn1c(=O)c2cc(NC(=O)CCc3ccccc3)ccc2n1Cc1cccc(C(F)(F)F)c1	i	i	7.8	i	i	i
CCn1c(=O)cc(OCC(=O)O)c2ccccc21	i	i	14.4	i	i	i
CCc1ccc(CCNC(=O)OCCCN2CCC3(CCC(c4ccccc4)CC3)C2=O)cc1 (stereo not given)	nt	nt	nt	i	i	nt
C1CCc2nc3c(nc2C1)CCCC3	i	i	17.4	i	i	i
C=CCN1[C@H](Cc2ccccc2)COc2cccc(N3CCSCC3)c2S1(=O)=O	nt	nt	nt	i	i	nt
CCOC(=O)CC[C@@H]1CC[C@]2(CCCN(Cc3cccs3)C2)O1	nt	nt	nt	i	i	nt
C[C@H]1[C@@H](NC(=O)c2ccc(Cl)c(C(F)(F)F)c2)CC[C@@]23CCCN2C(=O)CCC[C@@H]13	nt	nt	nt	i	i	nt
CN(C)c1ccc(/C=N/NC(=O)c2ccc(Cl)cc2)cc1	i	i	i	nt	nt	nt
Cc1cc(C#N)c(C)n1-c1cc(C(F)(F)F)ccc1N1CCOCC1	i	i	8.6	i	i	i
Cc1ccc(Nc2n[nH]c(=S)s2)cc1C	i	i	7.8	i	i	i
N#CCCN(Cc1cccnc1)C(=O)Nc1ccc(Cl)c(Cl)c1	i	i	9.1	i	i	i
Cc1oc2c(c1C(=O)c1ccccc1)C(=O)C(=O)c1ccccc1-2	i	i	9.3	i	i	13.0
CC12CN3CC(C)(CN(C1)C3c1ccc(Cl)cc1Cl)C2O (stereo not given)	i	i	i	i	i	nt
COc1ccc(-c2cn3cc([N+](=O)[O-])ccc3n2)cc1OC	i	i	10	i	i	i
O=C(CCCl)Nc1nc2c(s1)CCc1ccccc1-2	i	i	i	i	i	nt
